# PubChem BioAssay (NCI)
# The panel holds about 83,000 compounds, 20% with a hit somewhere; the sample as a whole holds those more often.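 96-well plates, one dose, 48 hours. Percent growth reported; active if below 10.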 Unmarked numbers belong to inactive results. Active and inactive are the calls of the source.
# Tests used:
# Assay in all cases: NCI-60 one-dose screen, 48 h (100 = growth as untreated, 0 = no growth, -100 = all killed)
# Conditions in all cases: 10 µM unless noted
# NCI-H23 lung = tested on: NCI-H23 lung
# NCI-H226 lung = tested on: NCI-H226 lung
# NCI-H322M lung = tested on: NCI-H322M lung
# HOP-62 NSCLC = tested on: HOP-62 NSCLC
# NCI-H460 lung = tested on: NCI-H460 lung
# HOP-92 NSCLC = tested on: HOP-92 NSCLC
# NCI-H522 lung = tested on: NCI-H522 lung
# A549/ATCC NSCLC = tested on: A549/ATCC NSCLC
# 786-0 renal = tested on: 786-0 renal
# COLO 205 colon = tested on: COLO 205 colon
# DU-145 prostate = tested on: DU-145 prostate
# K-562 leukemia = tested on: K-562 leukemia
# MALME-3M melanoma = tested on: MALME-3M melanoma
# MDA-MB-231 breast = tested on: MDA-MB-231 breast
# RXF 393 renal = tested on: RXF 393 renal
# SF-268 CNS = tested on: SF-268 CNS
# SF-295 CNS = tested on: SF-295 CNS
# SF-539 CNS = tested on: SF-539 CNS
# UACC-257 melanoma = tested on: UACC-257 melanoma
# M14 melanoma = tested on: M14 melanoma
Compound,growth (NCI-H23 lung),growth (NCI-H226 lung),growth (NCI-H322M lung),growth (HOP-62 NSCLC),growth (NCI-H460 lung),growth (HOP-92 NSCLC),growth (NCI-H522 lung),growth (A549/ATCC NSCLC),growth (786-0 renal),growth (COLO 205 colon),growth (DU-145 prostate),growth (K-562 leukemia),growth (MALME-3M melanoma),growth (MDA-MB-231 breast),growth (RXF 393 renal),growth (SF-268 CNS),growth (SF-295 CNS),growth (SF-539 CNS),growth (UACC-257 melanoma),growth (M14 melanoma)
CC(=O)ONc1ccc([N+](=O)[O-])c(C(F)(F)F)c1,92.1%,97.8%,108%,80%,109%,99.6%,97.8%,95.3%,97.6%,106%,108%,105%,111%,102%,115%,95.3%,97.8%,93.5%,110%,
Cn1cc(-c2csc(-c3cn(CCCCN4CCCCC4)c4ccccc34)n2)c2cccnc21,42.7%,68.2%,88.2%,51.6%,-44.9% (active),46.3%,48%,-47.1% (active),-85.1% (active),-73.7% (active),21%,-57.8% (active),-66.9% (active),-63.5% (active),-84.5% (active),1.24% (active),-18% (active),-73.2% (active),-67.3% (active),-80.3% (active)
O=C(CC1(O)C(=O)N(Cc2ccccc2)c2ccc(Br)cc21)c1ccc(C(=O)NCC2CCC3(CC2)OOC2(CCCCC2)OO3)cc1 (stereo unspecified),-74.3% (active),-33% (active),73.9%,-55.6% (active),-41% (active),-74.1% (active),2.53% (active),-61.1% (active),-70.7% (active),-49.5% (active),-98.8% (active),-5.58% (active),-68.1% (active),-73.9% (active),-76.5% (active),-1.12% (active),29.3%,-85.1% (active),57%,41.9%
CCOP1(=O)CC(C)=C(Cl)C(P(=O)(OCC)OCC)C1 (stereo unspecified),91.5%,103%,124%,93.9%,112%,89.1%,71.3%,90.4%,115%,94.1%,109%,110%,118%,87.6%,74.5%,107%,103%,113%,76.9%,
O=C(CC1(O)C(=O)Nc2ccc(Br)cc21)c1ccc(C(=O)NCC2CCC3(CC2)OOC2(CCCCC2)OO3)cc1 (stereo unspecified),53.7%,61.3%,80.1%,31%,36.4%,-46.3% (active),6.67% (active),36.7%,-7.61% (active),51.4%,59.1%,-61% (active),-7.48% (active),56.8%,69.5%,47.8%,69.1%,55%,49.4%,
CCOc1ccc(/C=C/[N+](=O)[O-])cc1,87.8%,81.4%,98.5%,110%,98.2%,76.6%,96.8%,78.8%,92.4%,94.1%,99.3%,69%,106%,92.8%,16.9%,98.9%,82.5%,39%,85.5%,
CCCCCCCC[N+](C)(CCCCCCCC)CCCCCCCC,-97% (active),-86.2% (active),-100% (active),-92.2% (active),-100% (active),-70% (active),-99.9% (active),-100% (active),-95.7% (active),-60.7% (active),-100% (active),86.9%,-91.7% (active),-87% (active),-100% (active),-100% (active),-94.8% (active),-100% (active),-95.2% (active),-94.1% (active)
COc1cc2c(cc1OCc1ccccc1)C(CC(C)C)=[N+](C)CC2,56.4%,81.2%,97.8%,88.2%,92.1%,77.7%,66.3%,61%,95.6%,56.9%,93.6%,67.2%,85%,93%,93.9%,67.5%,68.2%,76.7%,50%,99.1%
O=[N+]([O-])c1cc([N+](=O)[O-])c(Nn2c3ccccc3c3ccccc32)c([N+](=O)[O-])c1,-3.12% (active),-1.91% (active),2.33% (active),-11.8% (active),3.43% (active),-28.1% (active),-25.4% (active),4.97% (active),0.775% (active),-65.2% (active),22.7%,6.42% (active),-16.2% (active),-6.81% (active),-4.31% (active),16.2%,-47.6% (active),8.26% (active),-22.6% (active),1.91% (active)
CCOP(=O)(Cc1ccc(C#N)cc1)OCC,99.9%,108%,104%,98.5%,108%,76.9%,75%,91.2%,101%,108%,116%,100%,108%,100%,115%,112%,108%,109%,88.8%,101%
CC12CCC=CC1CCC1C2CCC2(C)C(c3ccc(=O)oc3)CCC12O (stereo unspecified),-64% (active),-92.3% (active),-22.5% (active),-71.9% (active),-69.3% (active),-10.7% (active),-27.9% (active),-52.1% (active),-51.1% (active),-50.9% (active),-97.4% (active),0.925% (active),-48.4% (active),-5.15% (active),-47.2% (active),-62.8% (active),-60% (active),-90.3% (active),-70.3% (active),-30.3% (active)
C=CC[PH+](c1ccccc1)c1ccccc1.C=CC[PH+](c1ccccc1)c1ccccc1.[Cl][Pt][Cl],58.8%,73.9%,101%,95.8%,91.9%,16%,9.41% (active),88.2%,49.7%,22.2%,71.7%,0.456% (active),-26.4% (active),41.8%,-16.6% (active),95.5%,89.8%,68%,80%,51.9%
O=C(Nc1ccncc1F)c1cn(CC2CC2)c2ccccc12,101%,83.7%,109%,108%,101%,123%,92.3%,98.5%,97.6%,112%,114%,95.7%,119%,109%,103%,105%,100%,110%,108%,108%
COc1ccc2c(c1)c(-c1nc(-c3c[nH]c4ncccc34)cs1)cn2CCCCN1CCCCC1,1.32% (active),39.6%,-20.2% (active),-75.5% (active),-69.8% (active),20.5%,-68.8% (active),-65.9% (active),-90% (active),-76.2% (active),-14.6% (active),-73.7% (active),-76.1% (active),-75.9% (active),-85.8% (active),-50.9% (active),-64.9% (active),-80.9% (active),-82.3% (active),-88% (active)
COC(C(=O)[C@@H](O)[C@@H](C)O)[C@@H]1Cc2cc3cc(O[C@H]4C[C@@H](O[C@H]5C[C@@H](O)[C@H](O)C(C)O5)[C@H](O)C(C)O4)c(C)c(O)c3c(O)c2C(=O)[C@H]1O[C@H]1C[C@@H](O[C@H]2C[C@@H](O[C@H]3C[C@@H](O)[C@@H](O)C(C)O3)[C@@H](O)C(C)O2)[C@H](O)C(C)O1 (stereo partly specified),-0.735% (active),-22.2% (active),14%,-4.46% (active),7.75% (active),13.3%,-23.7% (active),2.42% (active),-1.51% (active),-43.3% (active),17.5%,9.59% (active),-38.7% (active),3.75% (active),-60.5% (active),24.4%,12.9%,1.03% (active),-38.6% (active),8.68% (active)
